In the supplement of paper PMC11732987, “Enantioselective OTUD7B fragment discovery through chemoproteomics screening and high-throughput optimisation” (Communications Chemistry, 2025):

Tests used:
Experiment in all cases: log2 ratio of Biotin-Ahx-Ub-VS probe labelling (fragment/DMSO); higher = less target engagement (more negative = stronger competition), active = hit call of the paper (q ≤ 0.05, log2 ratio ≤ -1)
Details in all cases: compound concentration: 200 uM; treatment time: 3 h
USP19 = target: T1, USP19 (UniProt O94966)
T1 sequence (whole entry): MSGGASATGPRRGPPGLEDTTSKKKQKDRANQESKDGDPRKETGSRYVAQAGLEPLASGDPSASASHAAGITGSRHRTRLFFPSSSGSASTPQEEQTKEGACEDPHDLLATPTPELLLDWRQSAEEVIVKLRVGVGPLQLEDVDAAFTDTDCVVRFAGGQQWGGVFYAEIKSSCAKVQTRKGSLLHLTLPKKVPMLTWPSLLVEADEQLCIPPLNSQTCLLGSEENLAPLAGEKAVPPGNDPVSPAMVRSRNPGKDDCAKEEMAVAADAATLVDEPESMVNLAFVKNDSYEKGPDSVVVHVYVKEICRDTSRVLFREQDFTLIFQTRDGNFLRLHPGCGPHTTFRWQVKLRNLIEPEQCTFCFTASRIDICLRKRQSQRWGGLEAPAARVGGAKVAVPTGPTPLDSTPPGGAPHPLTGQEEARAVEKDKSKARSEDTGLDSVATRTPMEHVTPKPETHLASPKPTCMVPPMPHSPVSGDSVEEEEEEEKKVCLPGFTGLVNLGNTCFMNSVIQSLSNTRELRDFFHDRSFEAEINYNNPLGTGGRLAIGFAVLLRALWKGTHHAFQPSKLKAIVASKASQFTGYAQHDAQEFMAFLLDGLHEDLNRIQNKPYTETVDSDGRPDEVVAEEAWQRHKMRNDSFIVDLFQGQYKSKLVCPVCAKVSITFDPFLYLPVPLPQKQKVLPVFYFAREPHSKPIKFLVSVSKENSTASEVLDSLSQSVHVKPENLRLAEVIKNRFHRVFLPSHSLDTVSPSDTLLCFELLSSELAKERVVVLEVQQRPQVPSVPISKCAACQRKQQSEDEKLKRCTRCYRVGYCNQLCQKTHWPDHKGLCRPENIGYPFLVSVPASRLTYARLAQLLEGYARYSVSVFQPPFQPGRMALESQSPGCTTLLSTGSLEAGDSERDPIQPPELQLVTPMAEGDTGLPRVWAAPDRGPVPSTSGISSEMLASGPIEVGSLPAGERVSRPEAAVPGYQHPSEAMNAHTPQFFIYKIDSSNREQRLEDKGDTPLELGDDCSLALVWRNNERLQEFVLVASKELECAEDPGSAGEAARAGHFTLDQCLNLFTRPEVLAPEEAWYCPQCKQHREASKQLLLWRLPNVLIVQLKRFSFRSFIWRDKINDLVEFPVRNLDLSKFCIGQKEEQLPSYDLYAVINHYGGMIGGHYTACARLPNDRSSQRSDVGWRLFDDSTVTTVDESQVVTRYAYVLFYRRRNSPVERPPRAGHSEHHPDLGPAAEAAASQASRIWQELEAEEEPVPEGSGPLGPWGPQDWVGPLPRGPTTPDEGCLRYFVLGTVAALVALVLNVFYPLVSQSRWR
Procedure, shortened: (§1)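 Each value is an average log2 ratio of fragment to vehicle, tested by unpaired t-test. The underlying Spectronaut label-free quantities were global-median-normalised, and only proteins with ≥2 unique peptides were included. Triplicate HEK293T lysate samples (495 µg) were exposed to fragment at 200 µM or vehicle for 3 h, then to Biotin-Ahx-Ub-VS at 0.5 µM final for 1 h, before NeutrAvidin enrichment of labelled DUBs, LysC and trypsin digestion, and diaPASEF LC-MS/MS.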

USP22 = target: T2, USP22 (UniProt Q9UPT9)
T2 sequence (whole entry): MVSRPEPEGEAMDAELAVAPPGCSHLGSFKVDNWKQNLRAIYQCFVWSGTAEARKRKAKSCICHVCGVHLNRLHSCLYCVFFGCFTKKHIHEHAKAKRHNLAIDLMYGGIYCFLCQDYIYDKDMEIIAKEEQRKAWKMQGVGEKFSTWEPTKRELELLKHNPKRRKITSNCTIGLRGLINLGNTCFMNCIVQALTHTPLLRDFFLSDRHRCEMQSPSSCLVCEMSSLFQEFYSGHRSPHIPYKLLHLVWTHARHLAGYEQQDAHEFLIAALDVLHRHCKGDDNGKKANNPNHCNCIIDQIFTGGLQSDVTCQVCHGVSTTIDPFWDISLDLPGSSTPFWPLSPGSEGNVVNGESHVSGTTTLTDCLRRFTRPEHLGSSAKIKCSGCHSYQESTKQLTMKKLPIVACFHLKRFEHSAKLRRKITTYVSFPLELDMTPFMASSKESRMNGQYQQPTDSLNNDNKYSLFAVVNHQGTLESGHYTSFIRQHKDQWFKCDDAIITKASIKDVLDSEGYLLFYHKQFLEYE
Procedure, shortened: as §1

USP24 = USP24 (UniProt Q9UPU5)
Procedure, shortened: as §1

USP25 = target: T3, USP25 (UniProt Q9UHP3)
T3 sequence (whole entry): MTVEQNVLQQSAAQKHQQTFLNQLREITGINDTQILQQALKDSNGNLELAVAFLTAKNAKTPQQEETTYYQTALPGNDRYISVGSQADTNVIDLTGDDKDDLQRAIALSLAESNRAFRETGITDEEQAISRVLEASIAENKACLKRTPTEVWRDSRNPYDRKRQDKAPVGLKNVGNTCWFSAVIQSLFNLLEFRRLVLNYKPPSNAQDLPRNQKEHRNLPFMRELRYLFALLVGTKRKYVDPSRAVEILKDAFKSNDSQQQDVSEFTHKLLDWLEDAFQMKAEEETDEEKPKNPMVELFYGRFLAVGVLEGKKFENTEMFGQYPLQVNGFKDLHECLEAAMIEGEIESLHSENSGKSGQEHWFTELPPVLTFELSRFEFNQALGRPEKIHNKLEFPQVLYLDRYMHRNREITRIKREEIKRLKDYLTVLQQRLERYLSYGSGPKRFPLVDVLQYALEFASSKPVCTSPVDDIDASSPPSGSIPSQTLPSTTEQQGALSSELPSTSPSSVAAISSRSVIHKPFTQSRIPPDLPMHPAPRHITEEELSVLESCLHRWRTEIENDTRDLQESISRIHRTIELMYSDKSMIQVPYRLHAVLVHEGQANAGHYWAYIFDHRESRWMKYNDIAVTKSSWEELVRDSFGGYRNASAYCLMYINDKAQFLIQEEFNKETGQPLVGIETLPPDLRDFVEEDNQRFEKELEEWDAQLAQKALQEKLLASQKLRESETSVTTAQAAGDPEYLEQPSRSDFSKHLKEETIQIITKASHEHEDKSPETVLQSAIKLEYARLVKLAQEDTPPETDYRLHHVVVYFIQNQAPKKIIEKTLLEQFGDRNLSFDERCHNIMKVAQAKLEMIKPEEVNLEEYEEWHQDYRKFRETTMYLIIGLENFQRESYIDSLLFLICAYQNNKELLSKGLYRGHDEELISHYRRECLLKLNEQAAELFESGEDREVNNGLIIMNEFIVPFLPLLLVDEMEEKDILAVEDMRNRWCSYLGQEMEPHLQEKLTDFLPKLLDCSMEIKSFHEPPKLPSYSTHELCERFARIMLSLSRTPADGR
Procedure, shortened: as §1

USP28 = target: T4, USP28 (UniProt Q96RU2)
T4 sequence (whole entry): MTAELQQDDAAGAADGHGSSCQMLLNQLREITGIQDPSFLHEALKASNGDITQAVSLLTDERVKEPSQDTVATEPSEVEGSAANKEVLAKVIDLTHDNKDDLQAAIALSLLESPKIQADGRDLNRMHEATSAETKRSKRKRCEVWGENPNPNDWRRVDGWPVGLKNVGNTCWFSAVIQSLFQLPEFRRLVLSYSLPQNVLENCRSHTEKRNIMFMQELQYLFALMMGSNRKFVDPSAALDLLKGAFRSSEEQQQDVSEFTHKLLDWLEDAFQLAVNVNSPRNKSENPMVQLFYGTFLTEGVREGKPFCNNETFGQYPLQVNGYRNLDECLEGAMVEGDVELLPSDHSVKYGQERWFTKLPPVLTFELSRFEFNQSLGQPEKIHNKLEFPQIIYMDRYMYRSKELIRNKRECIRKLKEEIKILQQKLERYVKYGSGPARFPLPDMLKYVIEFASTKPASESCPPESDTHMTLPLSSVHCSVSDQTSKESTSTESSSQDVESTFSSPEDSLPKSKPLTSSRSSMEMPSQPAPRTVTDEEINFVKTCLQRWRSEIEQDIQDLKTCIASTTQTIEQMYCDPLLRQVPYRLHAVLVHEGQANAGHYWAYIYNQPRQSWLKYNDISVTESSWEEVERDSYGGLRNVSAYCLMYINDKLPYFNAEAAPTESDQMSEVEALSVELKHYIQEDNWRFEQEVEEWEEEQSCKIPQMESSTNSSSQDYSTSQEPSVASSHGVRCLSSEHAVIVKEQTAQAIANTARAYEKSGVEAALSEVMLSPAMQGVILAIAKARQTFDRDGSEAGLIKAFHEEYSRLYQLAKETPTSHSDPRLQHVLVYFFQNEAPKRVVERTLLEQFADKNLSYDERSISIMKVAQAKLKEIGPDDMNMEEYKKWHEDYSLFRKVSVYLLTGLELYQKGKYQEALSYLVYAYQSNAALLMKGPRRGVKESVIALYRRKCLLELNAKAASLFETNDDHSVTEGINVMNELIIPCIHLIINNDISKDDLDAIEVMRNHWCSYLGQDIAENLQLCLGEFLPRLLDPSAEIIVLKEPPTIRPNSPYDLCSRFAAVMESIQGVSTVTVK
Procedure, shortened: as §1

Measured: log2 ratio of Biotin-Ahx-Ub-VS probe labelling

USP24, sequence (Q9UPU5 whole entry): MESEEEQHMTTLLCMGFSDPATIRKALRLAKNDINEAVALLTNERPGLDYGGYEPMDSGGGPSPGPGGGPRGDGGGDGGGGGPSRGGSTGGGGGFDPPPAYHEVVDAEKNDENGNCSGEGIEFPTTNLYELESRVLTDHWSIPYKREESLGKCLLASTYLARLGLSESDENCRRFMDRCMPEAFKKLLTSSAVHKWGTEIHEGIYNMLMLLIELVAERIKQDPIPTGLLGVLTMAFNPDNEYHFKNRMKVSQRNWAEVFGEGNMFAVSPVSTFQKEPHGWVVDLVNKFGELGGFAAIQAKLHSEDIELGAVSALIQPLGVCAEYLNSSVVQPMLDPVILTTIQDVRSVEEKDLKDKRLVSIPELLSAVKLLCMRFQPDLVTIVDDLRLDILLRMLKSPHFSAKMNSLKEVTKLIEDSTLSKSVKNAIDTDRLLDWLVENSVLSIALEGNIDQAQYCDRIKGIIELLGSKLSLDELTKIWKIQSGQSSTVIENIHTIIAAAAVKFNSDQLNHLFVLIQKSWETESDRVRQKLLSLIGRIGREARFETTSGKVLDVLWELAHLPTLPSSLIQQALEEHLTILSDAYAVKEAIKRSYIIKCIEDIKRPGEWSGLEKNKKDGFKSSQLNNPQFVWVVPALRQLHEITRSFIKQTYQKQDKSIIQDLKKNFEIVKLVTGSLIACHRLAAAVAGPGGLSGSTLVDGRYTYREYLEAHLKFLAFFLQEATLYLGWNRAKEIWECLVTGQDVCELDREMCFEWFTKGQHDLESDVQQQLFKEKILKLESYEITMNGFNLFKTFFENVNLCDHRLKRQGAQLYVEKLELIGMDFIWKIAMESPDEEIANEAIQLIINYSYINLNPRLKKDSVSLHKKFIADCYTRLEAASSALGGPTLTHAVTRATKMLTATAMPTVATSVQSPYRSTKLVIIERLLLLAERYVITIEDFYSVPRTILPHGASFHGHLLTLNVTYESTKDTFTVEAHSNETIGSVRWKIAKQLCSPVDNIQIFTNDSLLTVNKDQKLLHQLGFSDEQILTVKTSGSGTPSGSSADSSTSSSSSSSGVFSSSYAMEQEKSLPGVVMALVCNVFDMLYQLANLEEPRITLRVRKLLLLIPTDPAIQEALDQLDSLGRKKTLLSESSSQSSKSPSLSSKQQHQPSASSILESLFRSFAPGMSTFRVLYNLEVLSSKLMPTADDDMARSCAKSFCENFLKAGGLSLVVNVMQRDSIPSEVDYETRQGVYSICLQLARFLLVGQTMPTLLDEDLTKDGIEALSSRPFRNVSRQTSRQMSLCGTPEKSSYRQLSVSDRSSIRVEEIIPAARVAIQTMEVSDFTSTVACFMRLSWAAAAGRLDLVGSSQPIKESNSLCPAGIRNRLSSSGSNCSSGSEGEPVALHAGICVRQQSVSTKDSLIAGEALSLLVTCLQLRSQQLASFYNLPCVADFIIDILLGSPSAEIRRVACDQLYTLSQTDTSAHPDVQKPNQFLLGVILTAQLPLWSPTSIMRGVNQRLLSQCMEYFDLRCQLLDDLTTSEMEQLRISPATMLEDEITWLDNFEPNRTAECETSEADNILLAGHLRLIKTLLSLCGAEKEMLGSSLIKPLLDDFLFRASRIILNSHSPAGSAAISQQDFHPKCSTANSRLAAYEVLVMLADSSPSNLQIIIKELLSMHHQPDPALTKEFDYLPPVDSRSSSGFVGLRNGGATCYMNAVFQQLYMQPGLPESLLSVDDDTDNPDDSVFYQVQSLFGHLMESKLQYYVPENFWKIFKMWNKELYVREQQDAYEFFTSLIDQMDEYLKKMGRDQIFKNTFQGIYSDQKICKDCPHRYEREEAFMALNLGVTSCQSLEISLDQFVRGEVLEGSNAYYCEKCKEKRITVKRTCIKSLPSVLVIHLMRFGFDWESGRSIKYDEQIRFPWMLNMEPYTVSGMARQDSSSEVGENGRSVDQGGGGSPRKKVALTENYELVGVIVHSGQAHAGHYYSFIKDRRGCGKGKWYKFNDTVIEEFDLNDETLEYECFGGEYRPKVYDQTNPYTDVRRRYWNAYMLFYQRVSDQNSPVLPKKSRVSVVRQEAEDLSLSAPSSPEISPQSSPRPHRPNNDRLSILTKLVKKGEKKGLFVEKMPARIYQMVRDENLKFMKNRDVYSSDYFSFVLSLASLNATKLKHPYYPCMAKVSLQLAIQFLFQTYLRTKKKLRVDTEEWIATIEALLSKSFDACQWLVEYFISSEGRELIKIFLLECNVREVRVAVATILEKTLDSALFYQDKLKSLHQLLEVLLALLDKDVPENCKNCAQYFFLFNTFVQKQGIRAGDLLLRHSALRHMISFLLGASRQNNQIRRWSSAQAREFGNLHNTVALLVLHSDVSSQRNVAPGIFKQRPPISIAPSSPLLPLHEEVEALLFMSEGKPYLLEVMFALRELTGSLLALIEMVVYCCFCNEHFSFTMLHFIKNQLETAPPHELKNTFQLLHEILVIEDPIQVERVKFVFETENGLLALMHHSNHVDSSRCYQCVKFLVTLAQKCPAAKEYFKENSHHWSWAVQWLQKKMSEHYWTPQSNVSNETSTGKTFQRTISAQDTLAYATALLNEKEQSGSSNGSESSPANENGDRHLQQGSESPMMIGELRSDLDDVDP

O=C(CCl)N1CCOCC1C1CC1 (stereo not given)
inactive: USP19 -0.0224 | USP22 0.0159 | USP24 -0.173 | USP25 -0.127 | USP28 -0.304
